Common to all, as to experiment: PBM binding z-score (relative to random genomic background probes); higher = stronger binding; sequences stand for … in GC…GCGATTGACAGCGTAGAATGAAGG
The test system of assay [1] is LXRa:RXRa (NR concentration 270 nM, RXRa partner concentration 90 nM). The method in brief:
(§1)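 Ligand-free nuclear receptor dimers were bound for 1 h to custom Agilent 4×180K protein-binding microarrays. Detection used antibodies against each partner (one per run). Binding z-scores rest on regression-normalized fluorescence, with random background probes as the reference.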

Assay [2] has as its system LXRa homodimer (NR concentration 270 nM). Summed up:
as §1

The test system of assay [3] is LXRb homodimer (NR concentration 270 nM). Summed up: as §1
The test system of assay [4] is PPARa:RXRa (NR concentration 270 nM, RXRa partner concentration 90 nM). The method in brief:
as §1

The subject of assay [5] is PPARg:RXRa (NR concentration 180 nM, RXRa partner concentration 90 nM). Summed up:
as §1

For assay [6], the system named is PPARg:RXRa 270nM:90nM, anti-RXR (NR concentration 270 nM, RXRa partner concentration 90 nM). Summed up:
as §1

Assay [7] relates to PPARg:RXRa 30nM:10nM, anti-RXR (NR concentration 30 nM, RXRa partner concentration 10 nM). Summed up:
as §1

The test system of assay [8] is PPARg:RXRa 90nM:30nM, anti-RXR (NR concentration 90 nM, RXRa partner concentration 30 nM). Summed up:
as §1

For assay [9], the system named is PPARg:RXRa DBDmut IVT, anti-RXR (DBD mutation: RXRa K156A/R161A, NR concentration 270 nM, RXRa partner concentration 90 nM). Summed up: as §1
Assay [10] concerns PPARg:RXRa IVT, anti-PPARg (NR concentration 270 nM, RXRa partner concentration 90 nM). The method in brief:
as §1

Assay [11] concerns PPARg DBDmut:RXRa IVT, anti-PPARg (DBD mutation: PPARg1 K132A/R137A, NR concentration 270 nM, RXRa partner concentration 90 nM). The method in brief: as §1
For assay [12], the system named is PPARg DBDmut IVT, anti-PPARg (DBD mutation: PPARg1 K132A/R137A, NR concentration 270 nM). The method in brief: as §1
The test system of assay [13] is PPARg homodimer (NR concentration 180 nM). The method in brief: as §1
The subject of assay [14] is PXR:RXRa (NR concentration 270 nM, RXRa partner concentration 90 nM). Summed up:
as §1

The test system of assay [15] is PXR homodimer (NR concentration 270 nM). The method in brief: as §1
For assay [16], the system named is RARa:RXR (NR concentration 270 nM, RXRa partner concentration 90 nM). The method in brief: as §1
The test system of assay [17] is RARa homodimer (NR concentration 270 nM). The method in brief:
as §1

Assay [18] concerns RARb:RXRa (NR concentration 270 nM, RXRa partner concentration 90 nM). The method in brief:
as §1

Assay [19] concerns RARb homodimer (NR concentration 270 nM). The method in brief: as §1

Take CGAACTAGGTCATCCAGGACCGTGAATACATTGA: the PBM binding z-score in [1] was 2.19; in assay [2], 0.428; in assay [3], -0.349; in assay [4], 4.4; in assay [5] it was 7.13; in [6] it was 6.1. Also, the PBM binding z-score in [7] was 3.53; in assay [8] it was 5.78; in assay [9], 8.24; in assay [10], 8.09; in [11] it was 1.32; in assay [12], 0.732. Besides, the PBM binding z-score was 1.83 in assay [13]; 1.34 in [14]; -0.0905 in assay [15]; 1.84 in assay [16]; 0.294 in assay [17]; 3.6 in assay [18]. The PBM binding z-score in assay [19] amounted to 2.57.
Take AGAATGAGGTCATACGTAGATCAGGGAAGAAAGT: the PBM binding z-score in assay [1] was 6; in [2], 1.75; in assay [3] it was 1.92; in assay [4] it was 6.29; in assay [5], 7.83; in [6] it was 7.25. The PBM binding z-score in [7] was determined as 4.88; in [8] it was 6.67; in [9], 6.81; in assay [10] it was 6.69; in [11], 1.6; in assay [12] it was 2.79. Also, the PBM binding z-score in assay [13] came out at 2.06; in assay [14] it was 4.89; in assay [15], 1.94; in assay [16], 5.04; in assay [17], 1.17; in assay [18], 4.84. In addition, in assay [19], the PBM binding z-score amounted to 3.6.
For the sequence AGTCAAACTTCAGGACGAGGTAACGTAAAGCACG, the PBM binding z-score was -0.137 in assay [1]; -0.0988 in assay [2]; -0.504 in [3]; 0.0838 in assay [4]; 0.919 in [5]; -0.132 in [6]. Besides, the PBM binding z-score in assay [7] is 0.281; in [8], -0.00758; in assay [9] it was -0.522; in [10], 0.278; in [11], 0.625; in [12], 0.0207. The PBM binding z-score is 0.24 in [13]; -0.409 in [14]; -0.112 in assay [15]; 0.165 in assay [16]; 0.202 in assay [17]; 0.545 in [18]. The sequence also gave a PBM binding z-score in [19] of 0.304.
In the case of AATACAGGGTCATCGTACGCCAGAGTACGCACAG, the PBM binding z-score in [1] is 6.21; in assay [2], 2.87; in [3], 1.54; in [4] it was 5.99; in assay [5], 7.02; in assay [6] it was 6.25. The PBM binding z-score in assay [7] was 2.92; in assay [8], 5.21; in [9] it was 2.92; in assay [10] it was 4.44; in assay [11], 3.9; in assay [12], 1.45. Besides, the PBM binding z-score in assay [13] stood at 3.42; in assay [14], 4.53; in [15], 0.995; in assay [16], 5.47; in assay [17], 1.81; in assay [18] it was 4.45. The PBM binding z-score in assay [19] turned out to be 3.46.
On to CGTCAAAGGTCAGAGAGGTCAGTGAATGCCGAGT, for which the PBM binding z-score in assay [1] amounted to 6.59; in [2] it was 4.99; in assay [3] it was 1.76; in assay [4], 6.13; in [5] it was 7.66; in [6], 7.15. Also, the PBM binding z-score came out at 4.06 in [7]; 6.28 in [8]; 4.14 in [9]; 5.36 in assay [10]; 0.83 in assay [11]; 0.0737 in assay [12]. Besides, the PBM binding z-score in assay [13] was found to be 5.81; in assay [14], 6.7; in [15], 12.3; in assay [17], 5.86; in assay [19], 6.19.
Turning to CCAACTGGGCCAAAAAGGTCATTGATGCCGATAA, the PBM binding z-score amounted to 4.4 in assay [1]; 3.17 in assay [2]; 0.337 in assay [3]; 4.57 in [4]; 3.08 in assay [5]; 4.09 in assay [6]. Besides, the PBM binding z-score in [7] was 1.65; in assay [8], 3.3; in assay [9], 4.24; in assay [10], 3.89; in [11], -0.199; in assay [12], -0.68. For the same sequence, the PBM binding z-score in assay [13] turned out to be 2.84; in assay [14] it was 4.6; in assay [15], 3; in assay [16], 4.65; in assay [17] it was 1.31; in [18], 3.94. In addition, the PBM binding z-score in assay [19] stood at 4.36.
With ACGCGGAGGACAAAGGTCAGAGCTACGCCAGTGA, the PBM binding z-score in [1] was 4.13; in assay [2], 1.02; in [3], 0.25; in assay [4], 4.75; in assay [5], 7.04; in assay [6], 6.29. Also, the PBM binding z-score in [7] was 4.31; in assay [8] it was 6.15; in [9], 0.442; in assay [10], 3.08; in [11] it was -0.183; in [12], -0.911. In addition, the PBM binding z-score was 2.67 in [13]; 3.88 in [14]; 0.273 in [15]; 5.05 in [16]; 0.759 in assay [17]; 4.48 in assay [18]. Moreover, the PBM binding z-score in [19] was determined as 4.11.

(Values after the supplement of paper PMC6555819.)
